Screening results (PubChem BioAssay)
TDP1 cell noCPT: qHTS for Inhibitors of human tyrosyl-DNA phosphodiesterase 1 (TDP1): qHTS in cells in absence of CPT | DT40 Tdp1-/- hTDP1 cells, no CPT, ATP luminescence, 48 h | actives 15% (n = 420,000) | AID 686978, 2013 | Potency, µM (titrated, usually from 46.2 µM), for inactives: at the highest dose activity change, negative = growth inhibition, usual class: inhibitors; also: potency is read from the fitted curve at half-maximal effect; nearly all actives have a fitted effect of over 55% in size
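Luminescent ATP content (CellTiter-Glo) served as the growth readout. Knockout chicken DT40 cells expressing human TDP1 were exposed to compounds without camptothecin for a minimum 48 hr at 37 °C.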
IL1B secr inh: qHTS for Inhibitors of Inflammasome Signaling: IL-1-beta AlphaLISA Primary Screen. actives 4.7% (n = 360,000). activity change, % at 57.5 µM. THP-1 LPS/ATP IL-1B secretion, AlphaLISA, 16 h; hits give low values; in the data active = activity change below about -50%; inconclusive = mostly about -30% to -49%
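THP-1 cells pretreated 1 hr with compounds (up to 57.5 uM final), then stimulated with LPS (250 ng/mL final) plus ATP (1.25 mM final); secreted IL-1B measured by AlphaLISA after 16 hr, decreased signal indicating inhibition.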
Gal4-VP16 FLuc: VP16 counterscreen qHTS for inhibitors of ROR gamma transcriptional activity | Drosophila S2 Gal4-VP16 UAS-luciferase, luminescence, 20 h | Potency, µM (doses to about 53.6 µM), for inactives: top-dose activity, negative = inhibition, most hits filed as inhibitors | actives 3.5% (n = 310,000) | AID 2546, 2010;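 also: Gal4-VP16 expression switched on by copper sulfate through the metallothionein promoter; potency is read from the fitted curve at half-maximal effect; nearly all actives have a fitted effect of over 50% in size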
LDHA inh: qHTS assay for inhibitors of human lactate dehydrogenase. AID 1347041, 2019. activity change, % (values are at about 110 or 230 µM). purified LDHA, NADH/diaphorase-resazurin fluorescence; hits give low values. L-lactate dehydrogenase A chain (Homo sapiens), P00338. actives 0.15% (n = 480,000); in the data active = activity change below about -30%; inconclusive = mostly about -25% to -30%;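 also: plate controls were DMSO wells for no effect and wells without enzyme for full effect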
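LDH5 2 nM; NADH 0.06 mM, pyruvate 0.2 mM; 200 mM Tris pH 7.4, EDTA, Tween-20; 5 min RT. Detection: diaphorase 0.133 mg/mL + resazurin 37 µM, fluorescence ex540/em590 at 0 and 20 min; normalized to enzyme-free and DMSO wells.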
RORgamma inh: qHTS for inhibitors of ROR gamma transcriptional activity; Nuclear receptor ROR-gamma (Mus musculus), P51450; Drosophila S2 Gal4-RORgamma UAS-luciferase reporter, 20 h; Potency, µM (highest dose often 53.6 µM), for the others: at the highest dose activity change, negative = inhibition, usual class: inhibitors; actives 5.4% (n = 310,000); AID 2551, 2010; also: potency is read from the fitted curve at half-maximal effect; nearly all actives have a fitted effect of over 60% in size
Target sequence (P51450 whole entry, looked up, the tested form may be a part): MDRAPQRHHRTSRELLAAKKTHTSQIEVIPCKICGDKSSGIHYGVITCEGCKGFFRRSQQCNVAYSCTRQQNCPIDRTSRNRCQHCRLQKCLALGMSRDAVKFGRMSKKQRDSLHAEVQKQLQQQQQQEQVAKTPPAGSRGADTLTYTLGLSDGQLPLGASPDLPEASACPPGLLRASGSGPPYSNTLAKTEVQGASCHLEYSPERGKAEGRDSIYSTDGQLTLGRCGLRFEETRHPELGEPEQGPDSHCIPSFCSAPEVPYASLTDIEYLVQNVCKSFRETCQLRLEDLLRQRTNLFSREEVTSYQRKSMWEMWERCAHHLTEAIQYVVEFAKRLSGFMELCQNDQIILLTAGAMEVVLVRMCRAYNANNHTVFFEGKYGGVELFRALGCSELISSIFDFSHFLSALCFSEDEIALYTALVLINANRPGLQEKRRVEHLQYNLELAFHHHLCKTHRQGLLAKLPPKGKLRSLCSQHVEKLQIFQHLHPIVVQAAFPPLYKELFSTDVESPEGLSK
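ROR gamma transcriptional activity was tracked as Gal4-UAS luciferase output in stably transfected Drosophila Schneider cells, with compound added 1 hr before 700 uM copper sulfate induction and a 20 hr ambient-temperature incubation.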
DT40 TDP1 CPT: qHTS for Inhibitors of human tyrosyl-DNA phosphodiesterase 1 (TDP1): qHTS in cells in presence of CPT; chicken DT40 Tdp1-/-;hTDP1 cells + 20 nM CPT, ATP luminescence, 48 h; actives 12% (n = 420,000); Potency, µM (highest dose often 46.2 µM), for inactives: at the top dose activity change, negative = growth inhibition, usual class: inhibitors; also: potency is read from the fitted curve at half-maximal effect; nearly all actives have a fitted effect of over 55% in size
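Chicken DT40 Tdp1-/- cells complemented with human TDP1, 400 cells/well, exposed to compounds plus 20 nM camptothecin for at least 48 h at 37 C; viability read as ATP content by CellTiter-Glo luminescence.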
Starred values were filed as active, the others as inactive; ? = inconclusive; / = not tested or not shown. Shown are actives, neighbours in structure and some others; about 18% of the full set was active somewhere. Unless noted, calls follow the shape of the dose curve; as a rule, active = well fitted curve in the direction sought with a large enough effect; inconclusive = small, poorly fitted or top-dose-only effect, or another doubt; inactive = no such curve, though single readings can be large; an effect the other way counts as inactive or inconclusive. Unless noted, % is scaled to controls: 0 for no effect and ±100 for the full control effect.

SMILES | TDP1 cell noCPT | IL1B secr inh | Gal4-VP16 FLuc | LDHA inh | RORgamma inh | DT40 TDP1 CPT
O=S(=O)(c1ccc(Br)cc1)c1nc(-c2ccccc2)oc1NCCN1CCOCC1 | ? | -61.2* | -7.9% | -10.3 | 16.2% | ?
COc1cccc(/C=N/N2CCOCC2)c1O | 1.8% | -18.4 | -0.1% | 12.4 | -28.6% | 2.8%
O=C(COC(=O)c1ccccc1C(=O)c1ccccc1)NCCc1ccc(Cl)cc1Cl | 20.6µM* | -85.3* | -12.4% | 3.6 | 22.6% | ?
O=C(COC(=O)c1ccccc1C(=O)c1ccccc1)NCc1ccc(F)cc1 | ? | -76.8* | 0.7% | -0.5 | -26.8% | ?
COc1cc(C2c3cc4c(cc3OC(NCc3ccccc3)C2C)OCO4)cc(OC)c1OC (stereo unspecified) | 1.46µM* | 15.0 | / | -8.5 | / | 1.16µM*
COc1cccc(-c2cc(C(=O)N3CCOCC3)no2)c1 | -13.0% | -1.5 | ? | -3.0 | ? | 0.4%
Cc1cc(C)c(OCC(=O)NC2=NCCS2)c(C)c1 | / | / | / | 0.6 | / | /
Cc1cc(=O)oc2cc(OCC(=O)NC(C)C34CC5CC(CC(C5)C3)C4)ccc12 (stereo unspecified) | / | / | / | 15.2 | / | /
CN(C)Cc1ccccc1-c1nc(NCc2ccccc2)c2ccccc2n1 | 6.51µM* | / | -3.1% | / | -27.9% | 16.4µM*
Cc1ccc(NC(=O)C(C)C)c(Br)c1 | / | / | / | -4.3 | / | /
CC1(C(=O)NS(=O)(=O)c2ccc(C#N)cc2)CCN1C(=O)C1(c2ccc(Cl)cc2)CCC1 (stereo unspecified) | -29.9% | 26.1 | / | -9.2 | / | 18.4µM*
CC(OC(=O)c1cc2ccccc2o1)C(=O)NC1(C#N)CCCCC1 (stereo unspecified) | / | / | / | 6.7 | / | /
CCCCOc1ccc(CNC(=O)c2cccc(NC(=O)N3CCSc4ncccc43)c2)cc1 | 16.4µM* | / | / | -10.4 | / | ?
Cc1ccccc1CNc1ncnc2ccccc12 | / | / | / | -0.3 | / | /
COc1ccc(NS(=O)(=O)c2cc(NC(=O)c3cnc(C)cn3)ccc2N2CCCC2)cc1 | ? | -1.3 | 0.8% | 6.3 | ? | -23.9%
CC1(C)Cc2c(c(-c3ccco3)nc3sc4c(NCCCO)ncnc4c23)CO1 | 8.2µM* | 44.4 | -4.3% | -3.8 | -8.9% | 10.3µM*
CCOC(=O)[C@@H]1[C@H]2COc3cc(OC)ccc3[C@@H]2N2C(=O)N(c3ccc(Br)cc3)C(=O)[C@]12C | ? | -20.8 | / | -0.7 | / | 14.6µM*
CCOc1ccc(N/N=C(/C#N)C(N)=O)cc1 | -12.2% | -2.3 | -14.8% | 3.6 | 3.4% | -21.8%
COc1ccc2c(c1)C1=NN(/C(C)=C\C(C)=O)C(c3ccccc3)C1CC2 (stereo unspecified) | ? | 22.5 | ? | 26.4 | -28.6% | 18.4µM*
COC(=O)c1ccc(COc2ccccc2/C=N/NS(=O)(=O)c2ccc(C)cc2)cc1 | ? | 57.3 | -1.9% | -4.4 | 29.3% | 18.4µM*
Cc1cc(C(F)(F)F)c2c(N)c(C(=O)Nc3c(Cl)cccc3Cl)sc2n1 | ? | / | / | -5.6 | / | ?
Cc1ccc(CNc2nc(NC(C)C)nc3ccsc23)c(C)c1 | ? | -14.4 | / | -8.6 | / | 23.1µM*
CCOc1ccccc1NC(=O)CSc1cn[nH]n1 | -6.1% | -90.7* | / | -9.7 | / | -1.1%
COc1ccc(CN(Cc2ccccc2)C(=O)c2ccccc2)cc1COc1ccc(NC(C)=O)cc1 | / | / | / | 2.1 | / | /
COc1ccc2[nH]c(C)c(C(=O)CN3CCC(Cc4ccccc4)CC3)c2c1 | / | / | / | -2.5 | / | /
